From PubChem
Luc counter: blocks Kinase-Glo luciferase, a counter-screen artifact; Q27757; Kinase-Glo luciferase, ATP luminescence, 8 min; Potency, µM (series often up to 38.3 µM), for inactives: top-dose activity change, negative = inhibition, hits mostly inhibitors; 0.28% of 200,000 active; AID 1379; note: % is set by controls: 0 for no effect and ±100 for the full control effect; nearly all actives have a fitted effect of over 60% in size
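Luminescence was the read-out, taken after 8-minute incubation at ambient temperature. Luciferase turned over luciferin with 10 uM ATP in imidazole pH 7.2 buffer containing KCl, MgCl2, Tween 20 and BSA.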
ELG1 genotox: inducers of genotoxicity in HEK293T ELG1-luciferase cells; HEK293T ELG1-luciferase reporter, luminescence, 16 h; Potency, µM (titrated, usually from 46 µM), for inactives: at the top dose activity change, positive = activation, most hits filed as activators; 1.3% of 330,000 active; AID 504466; note: % of control where 0% means no effect; nearly all actives have a fitted effect of over 60% in size
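Reporter readout depends on ELG1 protein level, which increases with genetic stress. After 16 hr compound exposure at 37 °C, luciferase activity was quantified using ONE-Glo.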
FLuc modulator: firefly luciferase modulation, counter-screen for miR-21 project. P08659. AID 588342. purified FLuc, Km substrates, luminescence inhibition. 6.9% of 360,000 active. Potency, µM (top dose mostly 57.5 µM), for inactives: top-dose activity change, negative = inhibition, usual class: inhibitors;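 note: plate controls were vehicle for no effect and reference inhibitor for full effect; nearly all actives have a fitted effect of over 55% in size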
Target sequence (P08659 whole entry, looked up): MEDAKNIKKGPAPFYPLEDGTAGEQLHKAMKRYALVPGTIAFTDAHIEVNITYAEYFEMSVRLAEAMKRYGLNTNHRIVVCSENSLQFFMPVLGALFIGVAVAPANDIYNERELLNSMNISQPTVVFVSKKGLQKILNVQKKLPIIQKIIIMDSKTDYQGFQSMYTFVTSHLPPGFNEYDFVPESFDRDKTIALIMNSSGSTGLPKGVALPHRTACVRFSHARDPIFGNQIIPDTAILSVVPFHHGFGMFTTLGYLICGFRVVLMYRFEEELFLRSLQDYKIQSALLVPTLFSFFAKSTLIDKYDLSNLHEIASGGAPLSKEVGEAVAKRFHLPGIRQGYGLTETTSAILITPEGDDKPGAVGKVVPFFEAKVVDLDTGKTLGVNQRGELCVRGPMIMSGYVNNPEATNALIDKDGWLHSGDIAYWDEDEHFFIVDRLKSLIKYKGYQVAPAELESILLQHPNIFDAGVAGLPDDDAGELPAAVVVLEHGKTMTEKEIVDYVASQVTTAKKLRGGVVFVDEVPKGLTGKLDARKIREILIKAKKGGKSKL
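Purified P. pyralis luciferase (10nM final) with 10uM D-luciferin and 10uM ATP (Km levels) in 50mM Tris acetate pH 7.5, 10mM Mg acetate, 0.01% Tween-20, 0.05% BSA; qHTS 6-point titration, ~60 µM downward; luminescence read.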
Rab9 promoter act: activates the Rab9 promoter; 2.8% of 320,000 active; Potency, µM (doses to about 9.22 µM), for the others: at the highest dose activation, negative = inhibition, usual class: activators; Huh7 Rab9 promoter-luciferase reporter, luminescence, 24 h; AID 485297; note: % of control where 0% means no effect; nearly all actives have a fitted effect of over 60% in size
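Luminescence from Amplite-detected luciferase (10 minutes, ambient) reports Rab9 promoter activation. Before that, stable Rab9-luciferase Huh7 cells (1500/well, reduced-serum OP-MEM I plus 10% FBS) were exposed to compound for 24 hours at 37C.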
SMN2 splice enh: increases expression of the SMN2 splice variant; HEK293 SMN2-luciferase splicing reporter, luminescence, 30-36 h; Potency, µM (titrated, usually from 46.1 µM), without a hit: top-dose activity change, positive = activation, actives largely listed as activators; 2.8% of 210,000 active; AID 1458; note: % of control where 0% means no effect; nearly all actives have a fitted effect of over 55% in size
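HEK293 cells carry an SMN2 minigene-luciferase reporter in which exon 7 inclusion puts luciferase in frame. Cells were seeded at 2000 cells/well, attached for 10-12 hours, then exposed to compounds for 30-36 hours at 37C before ONE-Glo luminescence.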
NPC1 promoter act: NPC1 promoter activation. 2.4% of 320,000 active. Potency, µM (titrated, usually from 9.22 µM), without a hit: at the top dose activation, most hits filed as activators. AID 485313. Huh7 NPC1 promoter luciferase reporter, 24 h; note: % of control where 0% means no effect; nearly all actives have a fitted effect of over 60% in size
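Quantitative HTS used a cell-based reporter: Huh7 cells stably bearing the NPC1 promoter upstream of luciferase were treated with compounds for 24 h, and promoter activation was read as luminescence.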
* hit, by the source's call; [ ] = remark or other dose. Most compounds without a hit are left out; they make up all but 7.5% or so of the library. Calls come from the whole dose curve; as a rule, active = well fitted curve in the direction sought with a large enough effect; inconclusive = small, poorly fitted or top-dose-only effect, or another doubt; inactive = no such curve, though single readings can be large; an effect the other way counts as inactive or inconclusive. Potency is the fitted concentration of half-maximal effect.

Results for O=C(O)[C@@H](O)[C@@H](O)C1[O][Sb][O][C@@H]1CO (stereo partly drawn) ?
Luc counter: -1%[7.66 µM]; SMN2 splice enh: -10%[9.22 µM]

Results for C1C[C@@H]2CN(CCCN3CCOCC3)[C@@H](C1)O2 ?
Luc counter: 3%[7.66 µM]; SMN2 splice enh: 4%[9.22 µM]

What do the screens show for `O=C(Nc1ccncc1)c1cccn(Cc2ccccc2)c1=O`?
Luc counter: 7%; ELG1 genotox: 1%; FLuc modulator: -14%; Rab9 promoter act: -29%; SMN2 splice enh: -75%; NPC1 promoter act: -27%

How did Cc1ccc2nc(N3CCN(C)CC3)[nH]c2c1 do in these assays?
Luc counter: 2%; ELG1 genotox: 16µM*; FLuc modulator: 27µM*; Rab9 promoter act: inconclusive; SMN2 splice enh: 104%; NPC1 promoter act: inconclusive

Results for CC(C)Br ?
SMN2 splice enh: -5%

Results for O=C1NC(=O)C(=Cc2ccc(-c3ccc(Cl)cc3)o2)C(=O)N1 ?
ELG1 genotox: -16%; FLuc modulator: 6.7µM*; Rab9 promoter act: 0%; NPC1 promoter act: 0%

What do the screens show for `CN(C)C(=O)Oc1ccc2ccccc2c1Cl`?
Luc counter: -1%; ELG1 genotox: inconclusive; FLuc modulator: inconclusive; Rab9 promoter act: 15%; SMN2 splice enh: -24%; NPC1 promoter act: 14%

What do the screens show for `CCn1nc(-c2ccccc2)nc2c(=O)n(C)c(=O)nc1-2`?
Luc counter: -4%; ELG1 genotox: 5%; FLuc modulator: inconclusive; Rab9 promoter act: -31%; SMN2 splice enh: 7.1µM*; NPC1 promoter act: -2%

What do the screens show for `CCN(CC)C(=O)Oc1ccc2ccccc2c1Cl`?
Luc counter: -1%; ELG1 genotox: 13%; FLuc modulator: 17µM*; Rab9 promoter act: 28%; SMN2 splice enh: inconclusive; NPC1 promoter act: 16%

Results for Cc1ccc2nc3c(cc2c1)CC1(C(=O)N(C)C(=O)N(C)C1=O)C1COCCN31 (stereo not drawn) ?
ELG1 genotox: inconclusive; FLuc modulator: 15µM*; Rab9 promoter act: 23%; NPC1 promoter act: 20%

What do the screens show for `NC[C@@H](Cc1ccccc1)P(=O)(O)O`?
Luc counter: -5%[7.66 µM]; SMN2 splice enh: 2%[9.22 µM]

Results for Cc1c(OC(=O)N(C)C)ccc2c1O/C(=C\c1ccco1)C2=O ?
ELG1 genotox: 13%; FLuc modulator: 0.48µM*; Rab9 promoter act: 4µM*; NPC1 promoter act: inconclusive

What do the screens show for `Cc1ccc(/C=C2\C(=O)NC(=S)N(c3cccc(F)c3)C2=O)o1`?
ELG1 genotox: 0%; FLuc modulator: 17µM*; Rab9 promoter act: -1%; NPC1 promoter act: -3%

How did Cc1cc(/C=C2\C(=O)NC(=O)N(Cc3ccco3)C2=O)c(C)n1-c1ccc(C(=O)O)cc1 do in these assays?
ELG1 genotox: 5%; FLuc modulator: -2%; Rab9 promoter act: 4%; NPC1 promoter act: -3%

How did O=c1[nH]c(O)c(/C=C2/C=CC(c3cc(Cl)ccc3Cl)=N2)c(=O)[nH]1 do in these assays?
ELG1 genotox: 15%; FLuc modulator: 6.7µM*; Rab9 promoter act: -9%; NPC1 promoter act: -5%

What do the screens show for `CC(=O)Oc1c2c(c(CC=C(C)C)c3c1C(=O)C1=CC4CC5C(C)(C)OC(C/C=C(\C)C(=O)O)(C4=O)[C@]15O3)OC(C)(CCC=C(C)C)C=C2` (stereo partly drawn)?
Luc counter: 0%; SMN2 splice enh: -95%

Results for CCOc1ccc2nc(N3CCC(C(=O)Nc4ccc(Br)cc4F)CC3)sc2c1 ?
FLuc modulator: 15µM*; SMN2 splice enh: 13µM*

What do the screens show for `O=C(Oc1ccccc1)c1cc2ccccc2o1`?
Luc counter: -4%; ELG1 genotox: 1%; FLuc modulator: 9.5µM*; Rab9 promoter act: 0%; SMN2 splice enh: 1%; NPC1 promoter act: 0%

Results for COC(=O)c1c(C)ccc2c(O)c3c(cc12)C(=O)c1c2c(cc(O)c1C3=O)[C@@]1(C)O[C@@](C)(O2)[C@@H](O)[C@H](N(C)C)[C@H]1O ?
Luc counter: -10%[7.66 µM]; SMN2 splice enh: 12%[9.22 µM]

What do the screens show for `CSc1ccc2c(c1)c(CCN)c(C)n2Cc1ccccc1Cl`?
Luc counter: 0%[7.66 µM]; SMN2 splice enh: 2%[9.22 µM]

How did O=C(O)c1cn(Cc2ccccc2)nc1-c1ccccc1 do in these assays?
Luc counter: 0%; ELG1 genotox: -3%; FLuc modulator: -15%; Rab9 promoter act: 0%; SMN2 splice enh: -11%; NPC1 promoter act: -1%

What do the screens show for `Cc1ccc(/C=C2\C(=O)NC(=O)N(CCc3ccc(F)cc3)C2=O)o1`?
Luc counter: 1%; ELG1 genotox: inconclusive; FLuc modulator: -9%; Rab9 promoter act: 1%; SMN2 splice enh: 10%; NPC1 promoter act: 0%

How did CCOc1ccc(NCc2cccn2-c2nnc(N3CCC(C(=O)NCC(C)c4ccccc4)CC3)s2)cc1 (stereo not drawn) do in these assays?
FLuc modulator: 0%; SMN2 splice enh: -63%

How did O=C(Nc1ccc2c(c1)OCO2)c1cccn(Cc2cccc(F)c2)c1=O do in these assays?
FLuc modulator: 27µM*

How did Cc1cccn2c(=O)c3c(nc12)N1CCCCCC1C1(C3)C(=O)N(C)C(=O)N(C)C1=O (stereo not drawn) do in these assays?
ELG1 genotox: 2%; FLuc modulator: -1%; Rab9 promoter act: -6%; NPC1 promoter act: -2%

What do the screens show for `C[C@]12CC[C@@H]3[C@H](CCC4=CC(=O)CC[C@]43C)[C@]1(O)CC[C@@]2(O)C(=O)CO`?
Luc counter: -5%[7.66 µM]; SMN2 splice enh: 3%[9.22 µM]

How did CC1=Nc2ccccc2/C1=C/c1c(O)[nH]c(=O)[nH]c1=O do in these assays?
ELG1 genotox: -1%; FLuc modulator: -2%; Rab9 promoter act: 4%; NPC1 promoter act: 2%

What do the screens show for `O=C(Nc1ccc2c(c1)OCCO2)c1cccn(Cc2cccc(F)c2)c1=O`?
FLuc modulator: 21µM*

Results for O=C(Oc1ccc2ccc(OC(=O)N3CCCCCC3)cc2c1)N1CCCCCC1 ?
Luc counter: -3%; ELG1 genotox: inconclusive; FLuc modulator: 13µM*; Rab9 promoter act: 13%; SMN2 splice enh: -36%; NPC1 promoter act: 15%

What do the screens show for `COc1ccc(N2C(=O)/C(=C/c3cc(C)n(-c4ccc(C)cn4)c3C)C(=O)NC2=S)c(OC)c1`?
Luc counter: 1%; ELG1 genotox: 13%; FLuc modulator: 27µM*; Rab9 promoter act: -14%; SMN2 splice enh: 8%; NPC1 promoter act: -1%

What do the screens show for `Cc1cnn(-c2cc(Oc3ccccc3)ncn2)c1`?
ELG1 genotox: 1.5µM*; FLuc modulator: 17µM*; Rab9 promoter act: inconclusive; NPC1 promoter act: inconclusive

What do the screens show for `O=C(c1ccco1)c1cn(Cc2ccc(Cl)cc2)c2ccccc12`?
Luc counter: -1%; ELG1 genotox: 5%; FLuc modulator: inconclusive; Rab9 promoter act: -1%; SMN2 splice enh: 4%; NPC1 promoter act: 2%
